Data taken from PubChem BioAssay (NCATS).
“And” between values parts separate entries of the source, which are not always exact repeats. Identical values can stand only once. Inconclusive results are not listed. More than one record can exist for a structure, and the calls need not agree. The source made the active and inactive calls. The call rests on the fitted dose curve; in most records, active means well fitted curve in the direction sought with a large enough effect; inconclusive means small, poorly fitted or top-dose-only effect, or another doubt; inactive means no such curve, though single readings can be large; an effect the other way counts as inactive or inconclusive.

Columns and labels:
HaCat [1] = assay: Cytotoxic Profiling of Annotated Libraries Using Quantitative High-Throughput Screening (AID 1296008); settings: Five cell lines viability, CellTiter-Glo ATP luminescence, 48-72 h; max response: active compounds read low; further: nearly all actives have a fitted effect of over 60% in size
In short: (§1)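 Cytotoxicity was measured as CellTiter-Glo ATP luminescence, read after 10 min at room temperature. Compound treatment of the cells lasted 48 or 72 hr at 37 degrees Celsius in a qHTS format.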

KB-3-1 = assay: as above; settings: Five cell lines viability, CellTiter-Glo ATP luminescence, 48-72 h; max response: active compounds read low
In short: as §1

HACAT [2] = assay: qHTS assay to identify novel small-molecules to repurpose for Merkel cell carcinoma treatment (AID 1296009); settings: MCC and control cell lines, CellTiter-Glo viability, 72 h; at 44.8 µM (top of the series) unless noted; further: nearly all actives have a fitted effect of over 60% in size
In short: (§2)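 Cell viability, measured as CellTiter-Glo luminescence, was normalized between DMSO and no-cell wells. The cells had been exposed to 8- or 11-point compound dilutions for 72 hr at 37 degree celsius.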

MCC-13 = assay: as above; settings: MCC and control cell lines, CellTiter-Glo viability, 72 h; series mostly up to 46 µM
In short: as §2

MCC-26 = assay: as above; settings: MCC and control cell lines, CellTiter-Glo viability, 72 h; series mostly up to 46 µM
In short: as §2

MKL-1 = assay: as above; settings: MCC and control cell lines, CellTiter-Glo viability, 72 h; series mostly up to 46 µM
In short: as §2

MKL-2 = assay: as above; settings: MCC and control cell lines, CellTiter-Glo viability, 72 h; series mostly up to 46 µM
In short: as §2

UISO = assay: as above; settings: MCC and control cell lines, CellTiter-Glo viability, 72 h; series mostly up to 46 µM
In short: as §2

WaGa = assay: as above; settings: MCC and control cell lines, CellTiter-Glo viability, 72 h; series mostly up to 46 µM
In short: as §2

NIH3T3 [3] = assay: Cytotoxic Profiling of Annotated Libraries Using Quantitative High-Throughput Screening (AID 1296008); settings: Five cell lines viability, CellTiter-Glo ATP luminescence, 48-72 h; max response: active compounds read low; further: nearly all actives have a fitted effect of over 60% in size
In short: as §1

C33A = assay: Primary qHTS to identify gynecologic anti-cancer compounds using libraries of approved drugs and bioactive compounds (AID 1345084); settings: Gynecologic cancer cell panel viability, ATPlite luminescence, 48 h; series mostly up to 57.5 µM; further: nearly all actives have a fitted effect of over 55% in size
In short: (§3)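 Luminescence from the ATPlite ATP-monitoring reagent indicates viable cell number; lower signal means cytotoxicity. Cells received compound 16 h after seeding and were exposed for 48 h across five concentrations.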

CAOV3 = assay: as above; settings: Gynecologic cancer cell panel viability, ATPlite luminescence, 48 h; series mostly up to 57.5 µM
In short: as §3

CASKI = assay: as above; settings: Gynecologic cancer cell panel viability, ATPlite luminescence, 48 h; series mostly up to 57.5 µM
In short: as §3

Es-2 = assay: as above; settings: Gynecologic cancer cell panel viability, ATPlite luminescence, 48 h; series mostly up to 57.5 µM
In short: as §3

HeLa = assay: as above; settings: Gynecologic cancer cell panel viability, ATPlite luminescence, 48 h; series mostly up to 57.5 µM
In short: as §3

Hek293T = assay: as above; settings: Gynecologic cancer cell panel viability, ATPlite luminescence, 48 h, control line for the selectivity index; series mostly up to 57.5 µM
In short: as §3

JEG-3 = assay: as above; settings: Gynecologic cancer cell panel viability, ATPlite luminescence, 48 h; series mostly up to 57.5 µM
In short: as §3

NIH3T3 [4] = assay: qHTS assay to identify novel small-molecules to repurpose for Merkel cell carcinoma treatment (AID 1296009); settings: MCC and control cell lines, CellTiter-Glo viability, 72 h; at 44.8 µM (top of the series) unless noted; further: nearly all actives have a fitted effect of over 60% in size
In short: as §2
On the % scale 0 is the no-effect control and ±100 the full control effect; potency means the concentration at half of the fitted maximal effect.

C[C@](O)(COc1ccc(C#N)cc1)C(=O)Nc1ccc(C#N)c(C(F)(F)F)c1
inactive: outcome (HaCat [1]) | max response (KB-3-1) -23.6% | outcome (HACAT [2]) | Potency (MCC-13) | Potency (MCC-26) | Potency (MKL-1) | Potency (MKL-2) | Potency (UISO) | Potency (WaGa)

C[C@H]1CCCC=CC2C[C@H](O)C[C@@H]2[C@H](O)C=CC(=O)O1 (stereo partly specified)
inactive: max response (HaCat [1]) -111% | Potency (MCC-13) | Potency (MCC-26) | Potency (MKL-1) | Potency (MKL-2) | Potency (UISO) | Potency (WaGa)
active: Potency (KB-3-1) 1 nM | Potency (NIH3T3 [3]) 1.05 µM

Cc1[nH]nc2ccc(-c3cncc(OC[C@@H](N)Cc4c[nH]c5ccccc45)c3)cc12
active: Potency (HaCat [1]) 1180 nM | Potency (KB-3-1) 146 nM | Potency (NIH3T3 [3]) 1.66 µM and 1.64 µM | Potency (MCC-13) 2350 nM | Potency (MCC-26) 3720 nM | Potency (MKL-2) 3720 nM | Potency (UISO) 235 nM | Potency (WaGa) 833 nM | Potency (C33A) 316 nM | Potency (CAOV3) 1120 nM | Potency (CASKI) 2820 nM | Potency (Es-2) 1780 nM | Potency (HeLa) 891 nM | Potency (Hek293T) 631 nM | Potency (JEG-3) 2820 nM

C[C@@]12OC(=O)[C@]1([C@@H](O)[C@@H]1C=CCCC1)NC(=O)[C@H]2CCCl
active: Potency (HaCat [1]) 16600 nM | Potency (KB-3-1) 418 nM | Potency (MCC-13) 3320 nM | Potency (MCC-26) 833 nM | Potency (MKL-1) 1180 nM | Potency (MKL-2) 526 nM | Potency (UISO) 1480 nM | Potency (WaGa) 662 nM

COC[C@H]1OC(=O)c2coc3c2[C@@]1(C)C1=C(C3=O)[C@@H]2CC[C@H](O)[C@@]2(C)C[C@@H]1OC(C)=O
active: Potency (NIH3T3 [3]) 16.6 µM | Potency (MKL-2) 8330 nM | Potency (WaGa) 10500 nM
inactive: max response (HaCat [1]) -14.2% | max response (KB-3-1) -14.9% | Potency (MCC-13) | Potency (MCC-26)

O=S(=O)(O)C(F)(F)C(F)(F)C(F)(F)C(F)(F)C(F)(F)C(F)(F)C(F)(F)C(F)(F)F
inactive: max response (HaCat [1]) 0.89% | max response (KB-3-1) -10.5% | outcome (NIH3T3 [3]) | Potency (MCC-13) | Potency (MCC-26) | Potency (MKL-1) | outcome (NIH3T3 [4]) inactive [at 92 µM] | Potency (UISO) | Potency (C33A) | Potency (CAOV3) | Potency (CASKI) | Potency (Es-2) | Potency (HeLa) | Potency (Hek293T) | Potency (JEG-3)

O=c1[nH]c2ccc(Cl)cc2c(N[C@@H]2CN3CCC2CC3)c1-c1nc2ccccc2[nH]1
inactive: Potency (C33A)
active: Potency (HaCat [1]) 16600 nM | Potency (KB-3-1) 3720 nM | Potency (NIH3T3 [3]) 83.3 nM and 206 nM | Potency (MCC-13) 4180 nM | Potency (MCC-26) 7430 nM | Potency (MKL-1) 743 nM | Potency (MKL-2) 2640 nM | Potency (UISO) 5900 nM | Potency (WaGa) 1480 nM | Potency (CASKI) 10000 nM | Potency (Es-2) 447 nM | Potency (HeLa) 3160 nM

CC(Cc1ccc(O)cc1)NCC(O)c1cc(O)cc(O)c1 (stereo unspecified)
inactive: max response (HaCat [1]) -18.5% | max response (KB-3-1) 6.39% | max response (NIH3T3 [3]) -6.43% | Potency (MCC-13) | Potency (MCC-26) | Potency (MKL-1) | Potency (MKL-2) | Potency (UISO) | Potency (WaGa) | Potency (CAOV3) | Potency (CASKI) | Potency (Es-2) | Potency (HeLa) | Potency (Hek293T) | Potency (JEG-3)

Oc1ccc2c3c1O[C@H]1[C@@H](O)C=C[C@H]4[C@@H](C2)NCC[C@@]341
active: Potency (WaGa) 25000 nM
inactive: max response (HaCat [1]) -5.53% | max response (KB-3-1) -5.17% | max response (NIH3T3 [3]) -2.9% | Potency (MCC-13) | Potency (MCC-26) | Potency (UISO) | Potency (C33A) | Potency (CAOV3) | Potency (CASKI) | Potency (Es-2) | Potency (HeLa) | Potency (Hek293T) | Potency (JEG-3)

CCOCCOC(C)=O
inactive: max response (HaCat [1]) -11.2% | max response (KB-3-1) -19.2% | max response (NIH3T3 [3]) -2.47% | Potency (MCC-13) | Potency (MCC-26) | Potency (MKL-1) | Potency (MKL-2) | Potency (UISO) | Potency (WaGa) | Potency (C33A) | Potency (CASKI) | Potency (Es-2) | Potency (HeLa) | Potency (JEG-3)

Nc1ccc(Cl)cc1
inactive: max response (HaCat [1]) -11.6% | max response (KB-3-1) -17.1% | max response (NIH3T3 [3]) 2.51% | Potency (MCC-13) | Potency (MCC-26) | Potency (MKL-1) | Potency (MKL-2) | Potency (UISO) | Potency (WaGa) | Potency (C33A) | Potency (CAOV3) | Potency (CASKI) | Potency (Es-2) | Potency (HeLa) | Potency (Hek293T) | Potency (JEG-3)

CCCCCCCCCCCCCCCC[N+](C)(C)C
active: Potency (HaCat [1]) 2110 nM | Potency (NIH3T3 [3]) 21.1 µM | Potency (MCC-26) 26600 nM | Potency (MKL-1) 944 nM | Potency (MKL-2) 750 nM | Potency (WaGa) 2370 nM | Potency (CAOV3) 8910 nM | Potency (CASKI) 20000 nM

COc1ccc(N(C(=O)Oc2c(C)cccc2C)c2ccnc(Nc3ccc(N4CCN(C)CC4)cc3)n2)c(OC)c1
inactive: max response (KB-3-1) -15.9% | Potency (UISO) | Potency (CAOV3) | Potency (CASKI) | Potency (Hek293T) | Potency (JEG-3)
active: Potency (KB-3-1) 16400 nM | Potency (NIH3T3 [3]) 18.7 µM | Potency (MKL-1) 13200 nM

O=S(=O)(c1ccc(Cl)cc1)c1ccc(Cl)cc1
inactive: max response (KB-3-1) -10.2% | max response (NIH3T3 [3]) -7.95% | Potency (MCC-13) | Potency (MCC-26) | Potency (MKL-1) | Potency (UISO) | Potency (C33A) | Potency (CAOV3) | Potency (CASKI) | Potency (Es-2) | Potency (HeLa) | Potency (Hek293T) | Potency (JEG-3)

CCCCc1ccc(C(=O)O)nc1
inactive: max response (KB-3-1) 2.2%
